This passage reports inhibition results from PubChem BioAssay AID2014 (Sanford-Burnham Center for Chemical Genomics, 2009).

This experiment has as its target Polyadenylate-binding protein 1 (Homo sapiens) (UniProt P11940). In words: blockers of PABP interaction with poly(A) – biochemical, fluorescence polarization, uHTS, primary screen (AID 2014).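 Further: calls also rest on retests at 20 µM and on dose response follow-up.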 As to conditions: PABP-poly(A) RNA binding, stronger effect = higher value. For orientation: In fluorescence polarisation assays a small probe gives low polarisation when free and higher when bound to something large.

Among all 290,000 compounds or so, about 3,000 (1%) were called active. How the calls were made is not given here. Only a selection was taken, and actives are over-represented in it overall.

A word on the inhibition: it is the change of the read-out against control, counted positive when it falls.

Polyadenylate-binding protein 1 (Homo sapiens), sequence (P11940 whole entry, looked up): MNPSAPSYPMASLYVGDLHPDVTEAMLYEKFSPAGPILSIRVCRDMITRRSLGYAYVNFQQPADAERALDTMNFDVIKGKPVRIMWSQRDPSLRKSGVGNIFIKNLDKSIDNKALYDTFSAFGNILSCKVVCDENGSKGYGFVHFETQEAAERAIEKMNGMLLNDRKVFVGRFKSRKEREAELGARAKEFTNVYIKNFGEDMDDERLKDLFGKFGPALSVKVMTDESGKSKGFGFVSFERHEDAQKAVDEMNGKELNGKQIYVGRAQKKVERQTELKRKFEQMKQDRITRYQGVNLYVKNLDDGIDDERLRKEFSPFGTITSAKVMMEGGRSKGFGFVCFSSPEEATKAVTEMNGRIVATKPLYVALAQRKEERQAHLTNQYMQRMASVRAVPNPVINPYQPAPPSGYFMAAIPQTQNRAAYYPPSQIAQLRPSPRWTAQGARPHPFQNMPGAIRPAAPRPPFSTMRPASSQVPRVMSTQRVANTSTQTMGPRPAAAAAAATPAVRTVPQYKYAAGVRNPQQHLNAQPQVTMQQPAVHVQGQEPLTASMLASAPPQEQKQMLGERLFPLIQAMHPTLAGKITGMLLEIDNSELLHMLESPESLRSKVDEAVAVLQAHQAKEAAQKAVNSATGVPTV

In the case of `Cc1ccc(CCCOC(=O)C[N+]2(C)CCCCC2)cc1`, the inhibition (at 35 µM) was 50.6% (active).

As for `COc1cccc(NC(=O)N2CCC(NC(=O)C(Cc3cccc(C)c3)NC(C)=O)CC2)c1` (stereo not given), the inhibition (at 35 µM) was 2.7% (inactive). Same read-out and setting: for `CCSc1nnc(NC(=O)c2ccc(C)cc2)s1` the value was -4.4% (inactive); for `Cc1cccc(OC(C)C(=O)N2CCc3ccccc3C2)c1` (stereo not given), -5.4% (inactive).

With `COc1cc(CO)ccc1OCC(=O)Nc1cccc2ccccc12`, the inhibition (at 35 µM) is -6.9% (inactive). For the compound `CC(C(=O)NCCc1ccc(S(N)(=O)=O)cc1)N1C(=O)CC(C)(C)Sc2ccccc21` (stereo not given), under “at 35 µM”, the inhibition was -1.3% (inactive).

For `Cc1cccc(NC(=O)/C(=C\c2ccco2)NC(=O)c2ccccc2)c1`, the inhibition (at 35 µM) is 52.1% (active). Consider `O=C(N/N=C/c1cc(Cl)cc([N+](=O)[O-])c1O)C(O)(c1ccccc1)c1ccccc1`, for which, for the setting “at 35 µM”, the inhibition is 30.5% (inactive). In the case of `NC(=O)COc1ccccc1C(=O)NC12CC3CC(CC(C3)C1)C2`, the inhibition (at 35 µM) is -0.3% (inactive). Regarding `Cc1c(CC(=O)NCCCCCC(=O)O)c(=O)oc2cc3occ(-c4ccccc4)c3cc12`, where the note is “at 35 µM”, the inhibition is 15.4% (inactive). Still for that read-out and setting: for `C/C(=C\c1ccco1)C1Nc2cccc3cccc(c23)N1` the value was 116% (active); for `O=C(NC1CC1)C(Cc1ccccc1)NS(=O)(=O)c1ccccc1F` (stereo not given), -3.9% (inactive); for `O=C(CC12CC3CC(CC(C3)C1)C2)NCc1ccco1`, -13.1% (inactive). The same measure, in the same setting: for `O=C(/C=C/c1ccc(Cl)cc1Cl)c1cccnc1` the value was -1% (inactive). On the same count and under the same terms, the value for `COc1ccc(CNC(=O)C(Cc2ccccc2)n2cccc2)cc1` (stereo not given) was 9.5% (inactive). On to `CCOc1cnc(C(=O)NNC(=O)c2ccccc2Br)o1`, for which the inhibition is 12.8% (active) (at 35 µM) and 95.2% (confirmation repeats, at 20 µM). For the compound `O=C(CCS(=O)(=O)Cc1ccccc1)Nc1ccc2c(c1)OCCO2`, the inhibition is 72% (active) (at 35 µM) and 88.6% (confirmation repeats, at 20 µM).

Turning to `CN(C(=O)COC(=O)c1nc(Cl)ccc1Cl)C1CCS(=O)(=O)C1` (stereo not given), where the note is “at 35 µM”, the inhibition is 1.3% (inactive).

For `COc1ccc(S(=O)(=O)c2c[nH]c(=S)[nH]c2=O)cc1Cl`, where the note is “at 35 µM”, the inhibition is 26% (inactive). Still for that read-out and setting: the value for `Cc1cc(=O)[nH]c(SCc2cccc(F)c2)n1` was -3.3% (inactive). Take `O=C(c1ccc(CS(=O)(=O)c2ccccc2)o1)N1CCN(c2ccccc2)CC1`: the inhibition was 28.3% (active) (at 35 µM) and 62.1% (confirmation repeats, at 20 µM). With `Cc1c(CCC(=O)O)c(=O)oc2cc3occ(-c4ccccc4)c3cc12`, under “at 35 µM”, the inhibition was 32.6% (inactive). Still for that read-out and setting: for `S=C(NCCc1ccccc1)N1CCn2cccc2C1c1ccncc1` (stereo not given) the value was 6.4% (inactive).

As to `COc1ccc(C(=O)NCCSc2ccccc2C)cc1`, the inhibition (at 35 µM) was 1.1% (inactive). Still for that read-out and setting: the value for `CC1(C(=O)N/N=C/c2cc3c(cc2Br)OCO3)CC1(Br)Br` (stereo not given) was -5.1% (inactive); that for `Cc1ccc2cc(C)c(N3CCN(c4ccc(F)cc4)CC3)nc2c1` was -13.2% (inactive); that for `COc1ccc(Cl)cc1NC(=O)CCS(=O)(=O)c1cc2c(cc1C)NC(=O)CO2` was -1.1% (inactive). As for `CCc1ccc(CNC(=O)C2CCN(c3nnc(C)c4c(C)n(-c5ccc(C)cc5)nc34)CC2)cc1`, the inhibition (at 35 µM) was -22.4% (inactive). Still for that read-out and setting: for `CC(C)(C)C(=O)OCc1nc(-c2ccc(O)c(O)c2)cs1` the value was 10% (inactive).

With `CCOC(=O)[C@@H]1[C@H]2COc3cc(OC)ccc3[C@@H]2N2C(=O)N(c3cccc(C)c3)C(=O)[C@@]12C`, the inhibition (at 35 µM) was 7.6% (inactive). The same measure, in the same setting: the value for `Cc1ccc(C(=O)NCC(=O)NCc2cc(=O)n(C)c(=O)n2C)cc1` was 1.4% (inactive); that for `COc1cc(OC)cc(C(=O)NCCSCc2ccc(Cl)cc2)c1` was -3.9% (inactive); that for `Cc1cc(C)cc(NC(=O)CCN2C(=O)c3ccccc3C2=O)c1` was 0.7% (inactive). On to `CN1C(=O)/C(=C/c2ccco2)SC1=Nc1cccc(C(=O)O)c1`, for which the inhibition is, setting by setting: (at 35 µM) -1.6% (active); (confirmation repeats, at 20 µM) 78.4%.

As for `CCN(CC(=O)NCc1cccs1)C(=O)c1cccc(S(=O)(=O)Nc2ccccc2OC)c1`, the inhibition by setting is: (at 35 µM) 60.4% (active); (confirmation repeats, at 20 µM) 70.6%. In the case of `COc1cc(NC(=O)C2=C(C)OCCS2)c(Cl)cc1C(=O)NCCN1CCN(C)CC1`, the inhibition (at 35 µM) was -8% (inactive). Turning to `COCCNC(=O)C(c1ccc(C)cc1)N(C(=O)CCC(=O)Nc1ccccn1)c1cccc(C)c1` (stereo not given), the inhibition (at 35 µM) was -1.8% (inactive).

In the case of `Cc1ccc(-c2nn(-c3ccccc3)cc2/C=C2\SC(=S)N(CCCCCC(=O)O)C2=O)o1`, the inhibition is 35.4% (active) (at 35 µM) and 54.4% (confirmation repeats, at 20 µM). Turning to `C=CCN1C=C2C(=O)C(C)(OC(=O)CCc3ccccc3)C(=O)C=C2C=C1c1ccc(C#N)cc1` (stereo not given), the inhibition (at 35 µM) was 38.3% (active) and the inhibition (confirmation repeats, at 20 µM) was determined as 80.1%. Turning to `COc1ccc(Nc2ccc([N+](=O)[O-])cn2)cn1`, the inhibition by setting is: (at 35 µM) 39.7% (active); (confirmation repeats, at 20 µM) 54%. Consider `C=CCNC(=S)/N=c1/ccccn1Cc1ccccc1`, for which the inhibition (at 35 µM) is 12.9% (inactive). Still for that read-out and setting: the value for `Cc1cc(=O)n2[nH]c(-c3cccc(Cl)c3)cc2n1` was 1.6% (inactive). With `COC(=O)CCCC1=CC2=CC(=O)C(C)(OC(=O)c3cccs3)C(=O)C2=CN1CC1CC1` (stereo not given), the inhibition (at 35 µM) was 32.8% (inactive). Still for that read-out and setting: for `COc1ccc(C(=O)CSc2nnc(COc3ccccc3)n2Cc2ccco2)cc1` the value was -8.1% (inactive). Consider `Cc1cc(O)c(C(=O)/C=C/c2c(F)c(F)c(F)c(F)c2F)c(=O)o1`, for which the inhibition (at 35 µM) was -2.1% (inactive). As for `N#CC1=C(N)Oc2c(sc3ccccc23)C1c1ccco1` (stereo not given), where the note is “at 35 µM”, the inhibition is 86.3% (active). In the case of `Cc1ccc(NC(=O)CCN2C(=O)c3ccccc3C2=O)cc1C`, the inhibition (at 35 µM) was -7.2% (inactive).

With `CCOc1cc(CN2CCCC(CO)(Cc3ccc(F)cc3F)C2)ccc1OC` (stereo not given), the inhibition (at 35 µM) is 4.9% (inactive). Regarding `CS(=O)(=O)N1CCN=C1SCc1ccc(F)cc1`, for the setting “at 35 µM”, the inhibition is 0.3% (inactive). On to `COc1ccc(OC)c(-n2c(-c3ccn[nH]3)n[nH]c2=S)c1`, for which the inhibition (at 35 µM) is -4.8% (inactive). On to `O=C(O)c1ccc2c(=O)n3c(nc2c1)/C(=C/c1ccc(OC(F)F)cc1OC(F)F)CC3`, for which, under “at 35 µM”, the inhibition was 5.3% (inactive). On the same count and under the same terms, for `N#CC1=C(N)Oc2c(ccc3cccnc23)C1c1ccncc1` (stereo not given) the value was 10.6% (inactive); for `COc1ccccc1C1CCN(c2ccc([N+](=O)[O-])cn2)CC1`, 3.2% (inactive). For `COc1cccc(CNc2ncc(-c3ccccc3)n2C)c1`, the inhibition (at 35 µM) is -1.9% (inactive). Same read-out and setting: for `CNC(=O)CN1C(=O)NC(c2ccccc2)(c2ccccc2)C1=O` the value was -6.2% (inactive); for `Cc1ccc(C2Nc3cccc4cccc(c34)N2)cc1`, 39.9% (inactive). Consider `COCCn1c(SCC(=O)Nc2nc(C)cs2)nnc1C(C)C`, for which the inhibition (at 35 µM) was 2.9% (inactive). Still for that read-out and setting: for `COC(OC)c1ccnc(SCc2ccccc2Cl)n1` the value was -6.4% (inactive). With `COc1ccc(CNC(=O)C(=O)NCC2OCCN2C(=O)c2ccc(OC)cc2)cc1` (stereo not given), the inhibition (at 35 µM) is -1% (inactive). Take `N#Cc1ccccc1CN1C(=O)S/C(=C/c2cccn2-c2cccc(C(=O)O)c2)C1=O`: the inhibition (at 35 µM) is 37.4% (active) and the inhibition (confirmation repeats, at 20 µM) came out at 65.8%. Turning to `CCCCC(=O)Nc1ccc2c(c1)OCCO2`, under “at 35 µM”, the inhibition is -6.8% (inactive).

In the case of `CN1CCCC(OC(=O)COc2ccc(Br)cc2)C1` (stereo not given), the inhibition (at 35 µM) is 0.4% (active) and the inhibition (confirmation repeats, at 20 µM) is 55%. On to `CN(C)c1ccc(S(=O)(=O)NCC(=O)NCC2CCCCC2)cc1[N+](=O)[O-]`, for which, for the setting “at 35 µM”, the inhibition was 13.4% (inactive). On to `COc1ccc(Cl)cc1NC(=O)CCS(=O)(=O)c1ccc(Br)cc1`, for which the inhibition (at 35 µM) was 54.8% (active). On to `CC1(C)CC(=O)NC=C(c2ccccc2)C1`, for which the inhibition (at 35 µM) was -9.5% (inactive).
